# Source: PubChem
# Shown are actives, neighbours in structure and some others; about 2.9% of the full set was active somewhere.
# A549 viability = Nrf2 qHTS screen for inhibitors: counterscreen for cytotoxicity; A549 ARE-Fluc cells, CellTiter-Fluor viability, 18-24 h; hit rate 0.16% among 390,000; AID 504648, 2011; Potency, µM (highest dose often 46 µM), usual class: inhibitors
#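 A549 ARE_Fluc cells in 5% FBS OPTI-MEM were exposed to compounds in concentration-response for 18-24 h at 37 deg C. Viability was read by CellTiter-Fluor fluorescence (Ex 405/Em 525) after 30 min, before the luciferase read.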
# Nrf2 ARE act = qHTS of Nrf2 Activators; AREc32 ARE-luciferase reporter (MCF7-derived line), luminescence, 24 h; Potency, µM (series often up to 46.1 µM), hits mostly activators; hit rate 0.31% among 410,000; AID 624171, 2012; note: nearly all actives have a fitted effect of over 65% in size
#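 AREc32 cells carrying an ARE-driven firefly luciferase, 1000 cells/well in OPTI-MEM with 5% FBS, dosed after overnight attachment and incubated 24 hr at 37 deg C. Steady-Glo luminescence read after 30 min at RT.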
# Nrf2 inh = Nrf2 qHTS screen for inhibitors; A549 ARE-Fluc reporter, luciferase luminescence, 18-24 h; Potency, µM (highest dose often 46 µM), usual class: inhibitors; hit rate 2.1% among 360,000; AID 504444, 2011; note: nearly all actives have a fitted effect of over 60% in size
#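 A549 ARE_Fluc cells (5000/well, 5% FBS OPTI-MEM) pre-incubated 2 h, then treated with compounds 18-24 h at 37C/5% CO2 in concentration-response. CellTiter-Fluor viability read first; BugLite luciferase luminescence after 15 min at room temperature gives Nrf2 activity.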
# ATXN2 expr inh = Primary qHTS for Inhibitors of ATXN expression; Potency, µM (highest dose often 57 µM), hits mostly inhibitors; hit rate 0.72% among 360,000; HEK-293 ATXN2-luciferase reporter, luminescence, 24 h; note: nearly all actives have a fitted effect of over 55% in size
#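 qHTS (up to 57 uM final) was run with 24 h compound exposure of reporter cells at 37 °C. Each well was multiplexed: SteadyGlo luminescence measured ATXN2-luciferase expression after a fluorogenic Gly-Phe-AFC viability readout (25 uM final).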
# ATXN viability = Viability Counterscreen for Primary qHTS for Inhibitors of ATXN expression | S2 cells (HEK-293 line with an ATXN2-luciferase reporter) viability, CellTiter-Fluor protease fluorescence, 24 h | Potency, µM (top dose mostly 56.7 µM), actives largely listed as cytotoxic | hit rate 0.49% among 400,000; note: nearly all actives have a fitted effect of over 40% in size
# A number is an active result; . = inactive; ? = inconclusive; / = not tested or not shown; ! = not active in a repeat; [ ] = remark or other dose. Calls come from the whole dose curve; as a rule, active = well fitted curve in the direction sought with a large enough effect; inconclusive = small, poorly fitted or top-dose-only effect, or another doubt; inactive = no such curve, though single readings can be large; an effect the other way counts as inactive or inconclusive.
SMILES,A549 viability,Nrf2 ARE act,Nrf2 inh,ATXN2 expr inh,ATXN viability
O=C(NCCc1cccnc1)c1cnn(-c2ncc3c(n2)-c2ccccc2CC3)c1C1CC1,/,/,/,/,.
COc1cccc(/C=N/NC(=O)N/N=C/c2cccc(OC)c2O)c1O,.,.,.,?,.
COc1ccc(/C=N/NC(=O)c2cc3cc(OC)c(OC)cc3[nH]2)cc1,.,.,21µM,.,.
Cn1cc([N+](=O)[O-])c(C(=O)Nc2cc(Oc3ccccc3)cc([N+](=O)[O-])c2)n1,.,?,.,.,.
CCC1CN(C(=O)N2CCC(C(=O)NCCCc3ccccc3)CC2)c2ccccc2O1 (configuration not stated),.,.,?,/,/
CCc1ccc(NC(=O)c2ccc3c(=O)n4c(nc3c2)CCCCC4)cc1,.,.,?,?,?
O=C(CSc1nc2ccccc2c(=O)[nH]1)Nc1ccc([N+](=O)[O-])cc1,.,.,16.4µM,.,.
O=C(NCc1ccccc1Cl)c1ccc(CS(=O)(=O)c2ccc(Br)cc2)o1,?,.,23µM,.,.
C=CCOC(=O)C1=C(C)NC(SCC)=C(C#N)C1c1ccc(Cl)cc1 (configuration not stated),?,.,20.6µM,15.8µM,?
Cc1cc(/C=C(\C#N)C(=O)Nc2ccccc2)c(C)n1-c1ccc(F)cc1,.,.,.,.,.
C=CCSc1n[nH]c(-c2ccc(OCCC)cc2)n1,.,.,/,.,.
COc1ccc(Cl)cc1N1C(=O)[C@@H]2C[C@H]1CN2Cc1nc2ccccc2nc1C,/,/,/,/,.
Oc1cc(NCCN2CCOCC2)cc2cccnc12,?,.,?,32µM,?
Cc1cc2c(cc1S(=O)(=O)N1CCc3ccccc31)NC(=O)CO2,?,.,23.1µM,.[11.3 µM],.
COc1cccc(C(=O)N(Cc2sccc2C)C2CCS(=O)(=O)C2)c1 (configuration not stated),.,.,.,/,/
O=S(=O)(c1ccccc1)N1CCN(c2nc(C3CC3)nc3ccccc23)CC1,.,/,.,/,/
CC1CCC2(CC1)NC(=O)N(CC(=O)Nc1cccc(S(=O)(=O)N3CCOCC3)c1)C2=O (configuration not stated),.,.,?,.,.
O=C(Nc1ccc(OC(F)(F)F)cc1)C(NS(=O)(=O)c1cccc2nsnc12)c1ccccc1 (configuration not stated),.,.,?,.,?
COc1ccc(N2CCN(C(=O)Nc3cccc(C(F)(F)F)c3)CC2)cc1,.,.,20.6µM,.,.
CC(C)CCN(C(=O)c1csnn1)C(C(=O)NC1CCCC1)c1ccc(F)cc1 (configuration not stated),18µM,.,23µM,.,.
C=C1C(=O)[C@]23C[C@H]1CCC2[C@]1(C)CCC[C@@](C)(C(=O)O)C1C[C@@H]3O (some centres not stated),/,?,/,3.5µM,7.1µM
COCC(=O)Nc1cc(C(=O)N2CC3CCCC2C3)c2c(c1)nc(-c1ccncc1)n2C (configuration not stated),/,/,/,/,.
CSc1ccc(C2NN=C(c3ccccc3)S2)cc1 (configuration not stated),.,5.01µM,?,.,.
COc1ccc(S(=O)(=O)NCCc2csc(-c3ccc(F)cc3)n2)cc1F,.,.,/,?,.
COc1ccccc1/C=C/c1nc(C#N)c(NC2CCCCC2)o1,.,.,?,/,/
SMILES,A549 viability,Nrf2 ARE act,Nrf2 inh,ATXN2 expr inh,ATXN viability
COc1ccc(-c2nn(C)c3sc(C(=O)N4CCN(c5cc(Cl)ccc5C)CC4)cc23)cc1OC,.,.,.,.,.
CC(C)(C)C(=O)OCCNc1nc(-c2cccs2)nc2ccccc12,.,/,.,/,/
COc1ccc(C(=O)NCCCNC(=O)c2cccnc2)cc1OC,.,.,10µM,.,.
O=C(O)c1cccc(COc2ccccc2Cl)c1,.,.,?,0.708µM,.
COc1ccc2ccccc2c1C(=O)/C=C\c1ccoc1,.,12.6µM,.,.,.
CC(C)N(C(=O)[C@H]1C[C@H](CC(=O)NCc2cccc(C(F)(F)F)c2)C(=O)N2CCc3c([nH]c4cc(CCC(=O)N(C)C)ccc34)[C@]12C)C(C)C,.,.,?,?,15.8µM
COc1ccc(C2CC(c3cccc(C(F)(F)F)c3)=NN2c2ccc(S(N)(=O)=O)cc2)cc1 (configuration not stated),.,.,23µM,?,/
CCOC(=O)c1c(C)[nH]c(C(=O)OC(C)C(=O)Nc2ccc(C)cc2)c1C (configuration not stated),/,.,/,/,.
CCn1c(-c2cccnc2)nc2cc(NC(=O)COC)cc(C(=O)N3CCOc4ccccc4C3)c21,/,/,/,/,.
CC1CCN(C(=O)Cn2ncc3c4ccccc4n(Cc4ccc(Cl)cc4)c3c2=O)CC1,.,.,.,.,.
Cc1ccc(C)c(S(=O)(=O)Nc2ccccc2C(=O)Nc2ccccc2N2CCOCC2)c1,.,.,23µM,.,.
COc1ccc(Br)cc1/C=N/NC(=O)c1ccc(COc2ccc3c(c2)CCC3)o1,.,.,.,.,.
O=c1ccc(N=Nc2ccccc2)ccc1O,16µM,.,?,?,13µM
CC(C)CN(C(=O)CCNC(=O)c1ccc(Cl)cc1)C1CCS(=O)(=O)C1 (configuration not stated),.,.,.,?,28.2µM
COc1ccc2[nH]c3c(=O)n(/N=C/[C@H]4C(C)C=C(C)CC4C)c(=O)[nH]c3c2c1 (some centres not stated),.,.,?,?,13µM
Clc1ccc(Nc2ncnc3ccc(Br)cc23)cc1,.,.,13µM,?,.
CN(C)CCCNC(=O)C[C@H]1C[C@H](C(=O)N2CCCCC2)[C@@]2(CCc3ccccc3)c3[nH]c4cc(-c5ccco5)ccc4c3CCN2C1=O,.,.,.,?,28.2µM
COc1cc(OC)c2cc(C(=O)N/N=C/c3cccc(OC)c3O)[nH]c2c1,.,.,.,3.16µM,?
COc1cc(/C=N/NC(=O)c2nnn(-c3nonc3N)c2C(C)C)ccc1OCc1ccc(F)cc1,?,.,16.4µM,.,.
COc1ccc(F)cc1CSc1nnnn1-c1ccc(O)cc1,.,.,.,.,.
CCc1ccc(NC(=O)C(=O)NCCc2csc(-c3cccc(F)c3)n2)cc1,.,.,/,.,.
Cc1ccc(NC(=O)c2cc(S(=O)(=O)NCCC3=CCCCC3)ccc2F)cc1,?,.,15µM,.,?
Cc1ccc2c(c1)Oc1ccc(NC(=O)CCl)cc1C(=O)N2,.,?,.,?,10µM
CCCCOc1ccc(Br)cc1/C(C)=N/NC1=NCCN1,12µM,.,?,18µM,/
N#Cc1ccsc1NC(=O)CSc1ncnc2ccccc12,.,13µM,?,.,.
O=C(Nc1ccccc1)N1N=C(c2cccs2)CC1c1cccs1 (configuration not stated),.,.,23µM,.,.
Cc1ccc(C(=O)OCc2nnc(-c3ccccc3)o2)o1,.,.,.,.,.
